Consider four molecules from PubChem BioAssay.

Results filed as inconclusive are left out. The source made the active and inactive calls.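 The calls were made as follows, unless noted: active = binding below the plate cutoff, the plate median minus 3 SD, with a reading above zero; inconclusive = below the plate cutoff but reading exactly zero; inactive = the rest.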

As usually defined, the inhibition is the drop in the measured response relative to a control, in per cent.

Assay [1] in a line: yeast TOR pathway RPL19A-GFP modulators, primary screen, cell-based, S. cerevisiae, multiplex flow cytometry (AID 1862; in the data active = percent of DMSO control GFP below about 86%;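 also: lower values mimic rapamycin by blocking the RPL19A rise seen in DMSO cells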). The settings on record: S. cerevisiae RPL19A-GFP strain, flow cytometry fluorescence, 3 h; at 10 µM; stronger effect = lower value. (In general: Flow cytometry measures light scatter and fluorescence of single cells or particles in a stream.)
The nature of assay [2]: modulators of MEP2-GFP levels in yeast, primary screen, S. cerevisiae, multiplex flow cytometry (AID 1867;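 active = GFP response, as percent of the DMSO control, above the screen-wide mean plus 3 SD, about 139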;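 also: median GFP channel fluorescence of barcode-gated MEP2-GFP cells measured by flow cytometry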). Particulars: S. cerevisiae MEP2-GFP strain, 3 h, at 10 µM, stronger effect = higher value, 100% means same as DMSO wells.
Assay [3] is described as follows: modulators of CIT2-GFP expression in yeast, primary screen, S. cerevisiae, GFP fusion, multiplex flow cytometry (AID 1870;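 active = percent response above a set limit, the screen-wide mean plus 3 SD, cut at about 130% in these data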;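 also: barcoded CIT2-GFP strain pooled with four other GFP strains with rapamycin as positive control; median GFP fluorescence per well over plate mean of DMSO wells so 100% = DMSO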). The settings on record: 3 h, at 10 µM, stronger effect = higher value.
A short description of assay [4]: modulators of LAP4-GFP expression in yeast, primary screen, S. cerevisiae, multiplex flow cytometry (AID 1873;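 active = GFP signal, as percent of the solvent control, above the screen mean plus 3 SD, about 149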). Particulars: 3 h, at 10 µM, stronger effect = higher value.
Assay [5] in a line: modulators of AGP1-GFP expression in yeast TOR pathway, primary screen, cell-based, multiplex flow cytometry, S. cerevisiae (AID 1887;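 active = GFP signal above the screen-wide mean plus 3 SD, that is over about 124.5% of the solvent control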;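 also: AGP1-GFP fusion strain of S. cerevisiae within a five-strain barcoded multiplex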). The settings on record: 3 h, at 10 µM, stronger effect = higher value.
A short description of assay [6]: inhibitors of CD8+ T cell-vesicle binding, pilot screen, LFA-1/ICAM-1 modulator project, MLPCN validation set, flow cytometry (AID 2523;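 active = response below a set limit, under 55% cells CD8-positive and vesicle-bound, and CD8 cells' 90th-percentile brightness under 279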;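 as to vesicle binding response: mean PE anti-B7-1 fluorescence of CD8+ cells relative to row control; 100% = QL9-loaded vesicles with DMSO vehicle in the same plate row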). Particulars: 2C mouse CD8+ T cells, at 7 µM, stronger effect = lower value; double positive events: measured here: CD8+/vesicle+ event percentage.
Assay [7] deals with Integrin beta-1 (Homo sapiens) + Integrin alpha-4 (Homo sapiens) (UniProt P13612+P05556). Description: inhibition of HUTS-21 binding to VLA-4, pilot screen, VLA-4 allosteric modulator project, U937 cells, HUTS-21 mAb, flow cytometry, validation set (AID 2674;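 active = inhibition above 50%, about 3 SD of the validation set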;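 also: antibody binding induced by the VLA-4 ligand LDV present at three times its Kd; 0% = LDV ligand with antibody and no compound and 100% = antibody without LDV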). The settings on record: HUTS-21 LIBS mAb binding, at 6.7 µM, stronger effect = higher value, binding induced by LDV ligand.
Sequence of Integrin beta-1 (Homo sapiens) + Integrin alpha-4 (Homo sapiens) (P05556 whole entry, looked up): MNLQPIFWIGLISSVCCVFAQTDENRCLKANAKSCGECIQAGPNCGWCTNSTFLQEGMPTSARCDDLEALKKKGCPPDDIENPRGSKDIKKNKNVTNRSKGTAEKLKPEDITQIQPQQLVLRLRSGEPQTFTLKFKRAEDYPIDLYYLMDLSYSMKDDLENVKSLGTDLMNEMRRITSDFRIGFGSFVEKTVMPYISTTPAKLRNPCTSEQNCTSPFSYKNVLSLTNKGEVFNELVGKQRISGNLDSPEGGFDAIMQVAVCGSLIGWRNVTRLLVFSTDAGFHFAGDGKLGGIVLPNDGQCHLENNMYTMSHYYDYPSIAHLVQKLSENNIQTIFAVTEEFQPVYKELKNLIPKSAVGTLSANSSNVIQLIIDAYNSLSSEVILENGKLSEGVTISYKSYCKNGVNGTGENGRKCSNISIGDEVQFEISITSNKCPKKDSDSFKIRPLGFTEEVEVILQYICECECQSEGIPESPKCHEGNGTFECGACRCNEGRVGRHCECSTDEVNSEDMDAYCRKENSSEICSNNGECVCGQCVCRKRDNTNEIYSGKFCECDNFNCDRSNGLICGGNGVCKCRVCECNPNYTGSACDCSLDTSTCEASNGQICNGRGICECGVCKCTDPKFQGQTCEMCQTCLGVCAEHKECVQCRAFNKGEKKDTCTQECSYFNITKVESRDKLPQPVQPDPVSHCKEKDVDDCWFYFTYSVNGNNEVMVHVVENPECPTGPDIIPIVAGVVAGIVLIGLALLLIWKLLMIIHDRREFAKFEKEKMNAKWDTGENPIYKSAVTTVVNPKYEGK
Sequence of Integrin beta-1 (Homo sapiens) + Integrin alpha-4 (Homo sapiens) (P13612 whole entry, looked up): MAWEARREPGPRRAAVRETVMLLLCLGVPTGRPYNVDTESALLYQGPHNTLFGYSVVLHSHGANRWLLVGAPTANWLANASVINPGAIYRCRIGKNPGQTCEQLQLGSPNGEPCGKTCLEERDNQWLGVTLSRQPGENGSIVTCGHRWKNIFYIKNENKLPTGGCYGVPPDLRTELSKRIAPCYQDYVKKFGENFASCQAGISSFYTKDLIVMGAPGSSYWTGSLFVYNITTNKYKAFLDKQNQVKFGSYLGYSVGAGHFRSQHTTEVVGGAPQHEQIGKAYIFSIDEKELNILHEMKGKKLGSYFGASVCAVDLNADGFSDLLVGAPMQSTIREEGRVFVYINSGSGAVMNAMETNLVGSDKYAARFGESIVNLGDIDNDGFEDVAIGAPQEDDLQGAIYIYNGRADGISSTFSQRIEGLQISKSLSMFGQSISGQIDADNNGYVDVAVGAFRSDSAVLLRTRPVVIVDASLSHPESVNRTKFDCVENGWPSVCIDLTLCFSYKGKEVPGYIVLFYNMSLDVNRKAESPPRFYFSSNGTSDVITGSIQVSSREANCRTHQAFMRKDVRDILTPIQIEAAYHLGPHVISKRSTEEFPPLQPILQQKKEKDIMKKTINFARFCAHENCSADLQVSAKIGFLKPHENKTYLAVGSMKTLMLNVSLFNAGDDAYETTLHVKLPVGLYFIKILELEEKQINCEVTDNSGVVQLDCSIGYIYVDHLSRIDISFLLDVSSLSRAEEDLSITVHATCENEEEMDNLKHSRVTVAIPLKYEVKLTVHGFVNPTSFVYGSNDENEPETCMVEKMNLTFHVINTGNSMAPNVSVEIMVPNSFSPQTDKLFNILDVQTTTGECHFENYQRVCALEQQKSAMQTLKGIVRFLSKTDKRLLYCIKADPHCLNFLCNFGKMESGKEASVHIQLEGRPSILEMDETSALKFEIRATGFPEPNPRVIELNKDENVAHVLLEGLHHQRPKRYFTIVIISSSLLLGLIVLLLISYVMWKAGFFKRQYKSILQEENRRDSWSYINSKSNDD
Assay [8] is described as follows: superoxide lowering in aged yeast cells, pilot screen, validation compound set (AID 2706;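 active = superoxide response below 65% of plate, a cut near 3 SD across the whole screen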;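 also: yeast exposed to compound for one week at 30 degrees C before staining; 100% = mean of all compound wells on the same plate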). The settings on record: S. cerevisiae aging, superoxide DHE fluorescence; at 10 µM; stronger effect = lower value.
For assay [9], the target named is Beta-adrenergic receptor kinase 1 (Homo sapiens) (UniProt P25098). The assay can be described thus: GRK2 binders displacing RNA aptamer, biochemical, validation, human GRK2, bead flow cytometry (AID 488806;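 active = aptamer binding inhibition above 30%, about 3 SD of noise from non-fluorescent compounds; inactive = inhibition at or below 30%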). Particulars: bead-bound GRK2, FAM-aptamer displacement, at 10 µM, stronger effect = higher value.
Sequence of Beta-adrenergic receptor kinase 1 (Homo sapiens) (P25098 whole entry, looked up): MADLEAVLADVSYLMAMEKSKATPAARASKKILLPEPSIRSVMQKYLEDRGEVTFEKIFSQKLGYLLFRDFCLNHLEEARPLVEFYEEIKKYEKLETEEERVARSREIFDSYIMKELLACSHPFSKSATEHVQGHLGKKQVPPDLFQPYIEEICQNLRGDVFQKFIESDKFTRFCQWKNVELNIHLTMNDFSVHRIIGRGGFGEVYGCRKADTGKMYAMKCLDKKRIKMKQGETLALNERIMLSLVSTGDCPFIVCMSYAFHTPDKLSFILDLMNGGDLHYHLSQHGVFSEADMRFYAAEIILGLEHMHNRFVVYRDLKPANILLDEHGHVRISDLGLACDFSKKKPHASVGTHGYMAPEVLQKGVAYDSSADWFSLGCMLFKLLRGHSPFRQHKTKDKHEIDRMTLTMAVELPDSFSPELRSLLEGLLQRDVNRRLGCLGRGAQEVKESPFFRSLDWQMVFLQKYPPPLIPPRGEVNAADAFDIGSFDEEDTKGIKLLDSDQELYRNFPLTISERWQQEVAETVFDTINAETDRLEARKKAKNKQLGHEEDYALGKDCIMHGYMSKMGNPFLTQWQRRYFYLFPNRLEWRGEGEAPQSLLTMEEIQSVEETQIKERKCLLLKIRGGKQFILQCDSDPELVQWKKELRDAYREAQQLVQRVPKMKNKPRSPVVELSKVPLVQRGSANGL
Assay [10] concerns the target Beta-2 adrenergic receptor (Homo sapiens) (UniProt P07550). Description: beta2AR agonists driving receptor internalization, pilot screen, cell-based, FAP fluorogen, flow cytometry, validation set (AID 504459;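 active = percent response above 42, roughly 3 SD of non-fluorescent test compounds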;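 also: agonist-driven loss of surface beta2AR via internalization measured by FAP dye flow cytometry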). The settings on record: Am2.2-beta2AR cells, FAP surface receptor flow cytometry; at 10 µM; stronger effect = higher value.
Assay [11] deals with AP-2 complex subunit beta (Homo sapiens) (UniProt P63010). The assay can be described thus: inhibitors of arrestin peptide binding to AP2, pilot screen, biochemical, validation set, GST-AP2 beads, flow cytometry (AID 504541;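 active = inhibition above 54%, about 3 SD of non-fluorescent compounds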;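 also: AP2 carries R879A mutation and is captured from E. coli lysate; bead-bound FITC arrestin peptide fluorescence measuring arrestin peptide binding to AP2; 0% = DMSO wells and 100% = excess unlabeled arrestin peptide control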). The settings on record: FITC arrestin peptide, at 10 µM, stronger effect = higher value, AP2 beta2 appendage fragment, R879A mutant.
Sequence of AP-2 complex subunit beta (Homo sapiens) (P63010 whole entry, looked up, the tested form may be a part, one chain of several): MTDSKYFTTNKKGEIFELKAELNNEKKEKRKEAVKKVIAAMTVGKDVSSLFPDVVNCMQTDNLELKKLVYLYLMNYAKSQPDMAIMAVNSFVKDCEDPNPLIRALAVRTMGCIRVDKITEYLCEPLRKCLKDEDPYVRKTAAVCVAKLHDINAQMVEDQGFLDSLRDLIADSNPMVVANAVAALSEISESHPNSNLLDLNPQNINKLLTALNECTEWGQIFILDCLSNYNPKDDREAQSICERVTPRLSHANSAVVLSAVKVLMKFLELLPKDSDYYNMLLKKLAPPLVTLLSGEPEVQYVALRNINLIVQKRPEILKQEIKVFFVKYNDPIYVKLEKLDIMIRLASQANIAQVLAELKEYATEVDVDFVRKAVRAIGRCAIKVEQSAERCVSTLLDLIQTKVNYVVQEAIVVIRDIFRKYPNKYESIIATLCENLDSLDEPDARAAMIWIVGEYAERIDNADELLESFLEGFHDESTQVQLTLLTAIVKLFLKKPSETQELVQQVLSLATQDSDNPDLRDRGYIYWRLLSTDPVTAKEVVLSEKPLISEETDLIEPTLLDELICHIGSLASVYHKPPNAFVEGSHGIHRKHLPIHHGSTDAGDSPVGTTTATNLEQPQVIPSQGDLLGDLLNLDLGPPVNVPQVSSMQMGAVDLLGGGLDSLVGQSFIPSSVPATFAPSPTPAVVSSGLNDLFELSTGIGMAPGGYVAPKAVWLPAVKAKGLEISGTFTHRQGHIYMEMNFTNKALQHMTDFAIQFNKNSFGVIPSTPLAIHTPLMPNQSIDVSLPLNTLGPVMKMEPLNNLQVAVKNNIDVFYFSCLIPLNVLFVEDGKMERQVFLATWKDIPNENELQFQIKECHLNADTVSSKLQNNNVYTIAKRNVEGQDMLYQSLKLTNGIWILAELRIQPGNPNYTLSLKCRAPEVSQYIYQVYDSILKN
Assay [12] in a line: yeast V-ATPase proton transport modulators, S. cerevisiae, pHLuorin, HTS validation (AID 504600; in the data active = response above about 15%;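 also: plate controls were DMSO for no effect and reference compound for full effect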). The settings on record: S. cerevisiae pHLuorin cytosolic pH, at 10 µM, stronger effect = higher value.
Assay [13] concerns anti-desmoglein-3 scFv antibody binding to human DSG3. The assay can be described thus: inhibitors of anti-DSG3 scFv binding to DSG3, pilot screen, biochemical, validation compound set, bead-based, flow cytometry (AID 588368).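 Also: signal is the median channel fluorescence of bead-bound GFP antibody.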 The settings on record: Protein G beads, DSG3-Fc, scFv-GFP binding, at 10 µM, stronger effect = lower value.
Assay [14] is described as follows: inhibitors of fungal efflux pumps CDR1, CDR2, MDR1, pilot screen, validation compound set, multiplex, phenotypic (AID 588506;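 active = efflux inhibition above 0.42, the validation set average plus 4 SD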;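 also: Nile Red retained in cells so higher fluorescence means more efflux inhibition; 0 = negative control wells and 1 = enniatin B 25 µM full block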). Particulars: S. cerevisiae pump-expressing triplex, Nile Red efflux flow cytometry; at 10 µM; stronger effect = higher value; the pumps come from Candida albicans.
Assay [15] has as its target ATP-binding cassette sub-family B member 6 (Homo sapiens) (UniProt Q9NP58). Description: ABCB6 transporter inhibitors, pilot screen, K562-ABCB6 cells, flow cytometry, validation set (AID 588550;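 active = inhibition above the screen-wide mean plus 3 SD, about 51%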;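 also: 0% = DMSO wells and 100% = benzethonium chloride 70 µM positive control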). The settings on record: K562-ABCB6 porphyrin accumulation, 1 h, at 10 µM, stronger effect = higher value.
Assay [16] in a line: promoters of myeloid differentiation in arrested cells, primary screen, cell-based, GFP/MAC1 double positive, flow cytometry, validation set (AID 588685;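 active = differentiation response of at least 50%, scaled between solvent and reference control, from cells with both markers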;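 also: compound exposure lasts four days before antibody staining and flow analysis; 0% = DMSO wells and 100% = 5 µM fulvestrant positive control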). The settings on record: ER-HoxA9 marrow cells, stronger effect = higher value, normalized: vehicle 0, fulvestrant 100.

Sequence of Beta-2 adrenergic receptor (Homo sapiens) (P07550 whole entry, looked up): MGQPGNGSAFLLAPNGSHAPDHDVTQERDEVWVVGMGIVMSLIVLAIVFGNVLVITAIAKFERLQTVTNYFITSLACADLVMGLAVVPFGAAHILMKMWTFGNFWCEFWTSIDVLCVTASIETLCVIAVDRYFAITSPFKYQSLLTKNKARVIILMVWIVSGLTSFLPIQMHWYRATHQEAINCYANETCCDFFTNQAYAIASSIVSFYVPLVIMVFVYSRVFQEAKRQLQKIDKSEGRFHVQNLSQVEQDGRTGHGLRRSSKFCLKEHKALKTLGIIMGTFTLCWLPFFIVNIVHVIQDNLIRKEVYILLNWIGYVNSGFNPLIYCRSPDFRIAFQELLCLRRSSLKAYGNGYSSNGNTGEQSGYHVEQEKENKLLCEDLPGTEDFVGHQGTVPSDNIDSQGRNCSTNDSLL
Sequence of ATP-binding cassette sub-family B member 6 (Homo sapiens) (Q9NP58 whole entry, looked up): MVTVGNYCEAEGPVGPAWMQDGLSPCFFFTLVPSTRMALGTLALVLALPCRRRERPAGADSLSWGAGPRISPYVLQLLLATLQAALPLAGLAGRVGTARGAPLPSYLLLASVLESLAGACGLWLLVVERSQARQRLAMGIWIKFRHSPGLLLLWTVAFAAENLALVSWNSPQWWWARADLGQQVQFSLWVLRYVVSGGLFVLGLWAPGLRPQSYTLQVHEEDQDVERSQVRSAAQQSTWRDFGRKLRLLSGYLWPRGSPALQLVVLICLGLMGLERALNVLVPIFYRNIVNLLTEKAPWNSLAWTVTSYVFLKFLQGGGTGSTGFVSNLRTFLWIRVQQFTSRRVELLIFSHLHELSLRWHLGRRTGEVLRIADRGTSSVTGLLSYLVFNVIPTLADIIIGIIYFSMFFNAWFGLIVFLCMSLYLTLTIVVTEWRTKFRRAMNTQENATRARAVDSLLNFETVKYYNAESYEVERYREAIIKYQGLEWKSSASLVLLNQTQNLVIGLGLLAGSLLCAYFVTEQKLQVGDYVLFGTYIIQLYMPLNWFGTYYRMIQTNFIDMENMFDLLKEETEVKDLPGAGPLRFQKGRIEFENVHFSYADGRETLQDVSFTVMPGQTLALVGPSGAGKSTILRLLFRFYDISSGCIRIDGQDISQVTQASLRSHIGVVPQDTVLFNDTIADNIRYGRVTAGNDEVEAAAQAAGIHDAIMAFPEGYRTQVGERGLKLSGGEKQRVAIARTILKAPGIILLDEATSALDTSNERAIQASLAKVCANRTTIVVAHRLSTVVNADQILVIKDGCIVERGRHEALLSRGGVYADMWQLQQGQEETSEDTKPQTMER

Regarding `NS(=O)(=O)c1cc2c(cc1Cl)NC(C(Cl)Cl)NS2(=O)=O` (stereo not drawn), the percent of DMSO control GFP in assay [1] is 100% (inactive). Moreover, the GFP response vs DMSO in assay [2] was 101% (inactive); in assay [4] it was 108% (inactive). Also, the percent response of DMSO control in assay [3] is 102% (inactive). In addition, in assay [5], the GFP response, % of DMSO is 112% (inactive). For the same molecule, in assay [6], the double positive events turned out to be 63%. In addition, in [6], the vesicle binding response is 132% (inactive). Moreover, the inhibition in assay [7] is 2.29% (inactive); in assay [11], -6.64% (inactive); in assay [15] it was 4% (inactive). Besides, the superoxide response (% of plate) in [8] is 92.7% (inactive). For the same molecule, in assay [9], the aptamer binding inhibition is 4% (inactive). The response in assay [10] is 23.7% (inactive); in [12], 2.72% (inactive). In addition, in assay [13], the binding (% of control) is 104% (inactive). Further, the efflux inhibition (fraction of control) in assay [14] is 0.21 (inactive). Further, the differentiation response in assay [16] was -9.91% (inactive).
As for `C#C[C@]1(O)CC[C@H]2[C@@H]3CCc4cc(OC5CCCC5)ccc4[C@H]3CC[C@@]21C`, in assay [1], the percent of DMSO control GFP is 101% (inactive). The GFP response vs DMSO in assay [2] is 104% (inactive); in [4], 126% (inactive). For the same molecule, in assay [3], the percent response of DMSO control is 88.6% (inactive). Also, the GFP response, % of DMSO in assay [5] is 113% (inactive). Also, in assay [6], the double positive events is 62.7%. Also, the vesicle binding response in assay [6] was 213% (inactive). The results for the inhibition in assay [7], in [11] and in assay [15] were 14.2% (inactive), -1.15% (inactive) and 3% (inactive), respectively. Further, the superoxide response (% of plate) in assay [8] is 97.7% (inactive). For the same molecule, the aptamer binding inhibition in assay [9] was -1% (inactive). Besides, the response in assay [10] was -9.24% (inactive); in assay [12], 6.88% (inactive). In assay [13], the binding (% of control) is 105% (inactive). Further, the efflux inhibition (fraction of control) in assay [14] was 0.38 (inactive). Besides, the differentiation response in assay [16] was 0% (inactive).
Regarding `O=C(NC1CC1)C1CCN(C2CCN(C(=O)Cc3ccc(F)cc3)CC2)CC1`, the percent of DMSO control GFP in assay [1] was 94.6% (inactive). Moreover, the GFP response vs DMSO in [2] is 136% (inactive); in assay [4] it was 84.7% (inactive). Further, the percent response of DMSO control in assay [3] is 111% (inactive). The GFP response, % of DMSO in assay [5] was 90.5% (inactive). In addition, the double positive events in [6] was determined as 38%. Also, in [6], the vesicle binding response was 48% (active). Moreover, the inhibition in assay [7] was -3.24% (inactive); in assay [11], 44.4% (inactive); in assay [15], 8% (inactive). In addition, in assay [8], the superoxide response (% of plate) is 106% (inactive). For the same molecule, the aptamer binding inhibition in assay [9] is -7% (inactive). Also, the response in assay [10] is -2.98% (inactive); in [12] it was -9.52% (inactive). Also, in assay [13], the binding (% of control) is 98.3% (inactive). Also, the efflux inhibition (fraction of control) in [14] was 0.27 (inactive). Besides, in assay [16], the differentiation response is 6.55% (inactive).
Regarding `Cc1cnc(N)c2c(=O)oc3ccccc3c12`, the percent of DMSO control GFP in assay [1] is 99.8% (inactive). The GFP response vs DMSO in assay [2] was 100% (inactive); in [4], 96.6% (inactive). The percent response of DMSO control in assay [3] is 105% (inactive). In addition, in assay [5], the GFP response, % of DMSO was 95.3% (inactive). Also, the double positive events in [6] came to 61.2%. The vesicle binding response in assay [6] is 275% (inactive). The inhibition was -8.75% (inactive) in assay [7], -2.59% (inactive) in assay [11] and -2% (inactive) in assay [15]. Moreover, the superoxide response (% of plate) in assay [8] is 98.8% (inactive). Moreover, in assay [9], the aptamer binding inhibition was 4% (inactive). The response is -6.01% (inactive) in assay [10] and -3.82% (inactive) in [12]. Besides, the binding (% of control) in assay [13] is 97.1% (inactive). Also, in assay [14], the efflux inhibition (fraction of control) was -0.01 (inactive). The differentiation response in [16] is -6.6% (inactive).
